From PubChem BioAssay (NCATS)
Where “and” joins values, the source holds several entries; their conditions need not be identical. Equal values may be shown once. Inconclusive results are not listed. Where a structure was tested more than once in an assay, its records may differ in their call. Calls of active or inactive are those of the source. Calls come from the whole dose curve; as a rule, active = well fitted curve in the direction sought with a large enough effect; inconclusive = small, poorly fitted or top-dose-only effect, or another doubt; inactive = no such curve, though single readings can be large; an effect the other way counts as inactive or inconclusive.

Key:
[1] = P-glycoprotein substrates identified in KB-3-1 adenocarcinoma cell line, qHTS therapeutic library screen (AID 1346986); note: nearly all actives have a fitted effect of over 60% in size;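 note: potency is the fitted concentration of half-maximal effect; potency is for cytotoxicity meaning loss of cell viability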
In short: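 Viability read by CellTiter-Glo after 72 h compound exposure in dose-response of KB-3-1 and KB-8-5-11 (P-gp-high) cells. Hits needed AC50 < 10 uM, >50% maximum response and curve class -1.1 to -2.4. Cherry-picks retested ± tariquidar, including pcDNA/MDR-19 HEK-293 pair.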

[2] = P-glycoprotein substrates identified in KB-8-5-11 adenocarcinoma cell line, qHTS therapeutic library screen (AID 1346987); note: nearly all actives have a fitted effect of over 65% in size; note: potency is the fitted concentration of half-maximal effect
In short: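 Luminescence from CellTiter-Glo, read 5 min after addition, quantified survival of KB-8-5-11 (P-gp-overexpressing) cells exposed to compounds for 72 h. AC50 was derived from concentration-response curves.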

[3] = NS1 protein of Zika virus - qHTS assay to identify small molecule inhibitors in human HEK 293 cells (AID 1347053); note: nearly all actives have a fitted effect of over 55% in size; note: potency is the fitted concentration of half-maximal effect
In short: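 TR-FRET signal from two anti-ZIKV NS1 antibodies quantified NS1 in HEK 293 cells 24 h after MR766 infection at MOI = 0.5; compounds were added 1 h before virus. Uninfected cells and infected cells defined the NS1 normalization range.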

[4] = qHTS of pediatric cancer cell lines to identify multiple opportunities for drug repurposing: Primary screen for DAOY cells (AID 1347090); note: nearly all actives have a fitted effect of over 55% in size; note: potency is the fitted concentration of half-maximal effect
In short: (§1)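 Cell viability, CellTiter-Glo luminescence; 500-1,000 cells/well, 8- or 11-point titration, 48 h compound exposure at 37 degrees C, 5% CO2. Controls: DMSO neutral, bortezomib 2.3 µM final as positive.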

[5] = qHTS of pediatric cancer cell lines to identify multiple opportunities for drug repurposing: Primary screen for A673 cells (AID 1347092); note: nearly all actives have a fitted effect of over 45% in size; note: potency is the fitted concentration of half-maximal effect
In short: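 Cell viability of A673 measured by CellTiter-Glo ATP luminescence after 48 hours compound exposure. Dilution series spanned 0.78 nM to 46 µM (MIPE, 11-point) or 0.59 nM to 46 µM (NPC, 8-point); bortezomib 2.3 uM positive control.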

[6] = qHTS of pediatric cancer cell lines to identify multiple opportunities for drug repurposing: Primary screen for SK-N-MC cells (AID 1347093); note: potency is the fitted concentration of half-maximal effect
In short: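 Metabolically active cells were quantified by ATP-dependent luminescence (CellTiter-Glo, 15 min at room temperature) following 48 h treatment. Cells had been plated at 500-1,000 per well and settled for 5 h beforehand.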

[7] = qHTS of pediatric cancer cell lines to identify multiple opportunities for drug repurposing: Primary screen for BT-37 cells (AID 1347094); note: potency is the fitted concentration of half-maximal effect
In short: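 Plated cells (500-1,000 per well, growth media) were allowed to settle for 5 hours, treated with compound dilutions for 48 hours, then lysed with CellTiter-Glo for 15 min at room temperature before luminescence reading.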

[8] = qHTS of pediatric cancer cell lines to identify multiple opportunities for drug repurposing: Primary screen for TC32 cells (AID 1347089); note: nearly all actives have a fitted effect of over 60% in size; note: potency is the fitted concentration of half-maximal effect
In short: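 Luminescent ATP read-out (CellTiter-Glo) of metabolically active TC32 cells after 48 h exposure. Concentration-response curves came from 11-point (MIPE, 0.78 nM–46 µM) or 8-point (NPC, 0.59 nM–46 µM) primary titrations; follow-up used 11 points.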

[9] = qHTS of pediatric cancer cell lines to identify multiple opportunities for drug repurposing: Primary screen for SJ-GBM2 cells (AID 1347091); note: potency is the fitted concentration of half-maximal effect
In short: as §1

[10] = Identifying Small Molecule Inhibitors of Pancreatic Cancer Stem Cells (Panc1, Adherent) (AID 1259362); conditions: Potency: viability; note: potency is the fitted concentration of half-maximal effect
In short: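 Endpoint: ATP-based luminescence, 48 h drug exposure. Bortezomib at 9.2 uM final as full-kill control; DMSO vehicle as negative control; activity normalized between vehicle and cell-free wells.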

[11] = Identifying Small Molecule Inhibitors of Pancreatic Cancer Stem Cells (A278, Adherent) (AID 1259361); note: nearly all actives have a fitted effect of over 35% in size
In short: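 Adherent (2D) versus sphere (3D) formats; spheres generated 14 d in SCM beforehand. Compound transferred by pin tool after 4 h, 48 h incubation, CellTiter-Glo endpoint.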

SMILES	Potency [1]	Potency [2]	Potency [3]	Potency [4]	Potency [5]	Potency [6]	Potency [7]	Potency [8]	Potency [9]	Potency [10]	IC50 (viability decrease) [11]
CN(C1CCc2c(c3ccccc3n2CC(=O)O)C1)S(=O)(=O)c1ccc(F)cc1 (configuration not stated)	inactive	inactive	inactive	5900 nM (active)	935 nM (active)	935 nM (active)	–	–	–	–	–
COC(=O)Nc1ccc(-c2nc(N3CCOCC3)c3cnn(C4CCN(Cc5cccnc5)CC4)c3n2)cc1	1030 nM (active)	148 nM (active) and 920 nM (active)	16600 nM (active)	4690 nM (active)	4690 nM (active)	46.9 nM (active)	544 nM (active)	–	–	–	–
CCCCCCCCCC(=O)N[C@@H](Cc1c[nH]c2ccccc12)C(=O)N[C@H](CC(N)=O)C(=O)N[C@@H](CC(=O)O)C(=O)N[C@@H]1C(=O)NCC(=O)N[C@@H](CCCN)C(=O)N[C@@H](CC(=O)O)C(=O)N[C@H](C)C(=O)N[C@@H](CC(=O)O)C(=O)NCC(=O)N[C@H](CO)C(=O)N[C@@H]([C@@H](C)CC(=O)O)C(=O)N[C@@H](CC(=O)c2ccccc2N)C(=O)O[C@@H]1C	inactive	inactive	inactive	inactive	inactive	inactive	inactive	inactive	inactive	–	–
C=CC(=O)Nc1cccc(Oc2nc(Nc3ccc(N4CCN(C)CC4)cc3OC)ncc2Cl)c1	–	inactive and 20.6 µM (active)	33200 nM (active)	37.2 nM (active)	–	–	27300 nM (active)	–	–	inactive	–
O=C(O)c1ccc2cc(-c3ccc(O)c(C45CC6CC(CC(C6)C4)C5)c3)ccc2c1	–	–	590 nM (active)	–	2350 nM (active)	372 nM (active)	863 nM (active)	–	148 nM (active)	–	935 nM (active)
CC(C)(O)c1cc2nc(-c3cnc(N)nc3)nc(N3CCOCC3)c2s1	411 nM (active)	105 nM (active) and 517 nM (active)	–	148 nM (active)	372 nM (active)	11.8 nM (active)	769 nM (active)	466 nM (active)	235 nM (active)	–	–
Cc1ccc(NC(=O)C2(c3ccc4c(c3)OC(F)(F)O4)CC2)nc1-c1cccc(C(=O)O)c1	inactive	526 nM (active) and inactive	37.2 nM (active)	469 nM (active)	59 nM (active)	46.9 nM (active)	38.5 nM (active)	234 nM (active)	37.2 nM (active)	–	–
CN(C)c1nc(Cc2ccc(NC(=O)c3ccc4ccccc4c3)cc2)nc(Cl)c1CC(=O)O	inactive	inactive	inactive	–	inactive	inactive	inactive	inactive	inactive	–	–
Cc1cn2cc(C(=O)N(C)CCO)cc(N[C@@H]3CCOc4cccc(C)c43)c2n1	inactive	inactive	inactive	inactive	inactive	inactive	inactive	inactive	inactive	–	–
Cn1c(CNc2ccc(C(=N)N)cc2)nc2cc(C(=O)N(CCC(=O)O)c3ccccn3)ccc21	inactive	inactive	inactive	–	–	–	inactive	inactive	–	–	–
CC(C)(C)c1cc(C(C)(C)C)c(NC(=O)c2c[nH]c3ccccc3c2=O)cc1O	–	–	inactive	inactive	inactive	–	inactive	inactive	inactive	23500 nM (active)	–
CCCCOc1c(C(=O)c2c(F)cc(C)cc2F)cnc2n[nH]cc12	inactive and 3.66 µM (active)	–	inactive	11800 nM (active)	2350 nM (active)	1660 nM (active)	17200 nM (active)	inactive	1180 nM (active)	–	–
CCOC(=O)C1=C(C)NC2=C(C(=O)CC(C)(C)C2)C1c1ccc(-c2ccccc2)cc1 (configuration not stated)	inactive	inactive and 23.1 µM (active)	10500 nM (active)	–	3720 nM (active)	–	3850 nM (active)	–	4690 nM (active)	–	–
Cc1cc(Nc2cc(NC(=O)c3c(Cl)cccc3Cl)ccn2)nc(N)n1	326 nM (active)	935 nM (active) and 1.16 µM (active)	2350 nM (active)	1480 nM (active)	1180 nM (active)	132 nM (active)	544 nM (active)	930 nM (active)	590 nM (active)	–	–
CS(=O)(=O)c1ccc(-c2cnc(N)c(C(=O)Nc3ccccc3)n2)cc1	inactive	inactive	inactive	inactive	–	4180 nM (active)	inactive	inactive	5900 nM (active)	–	–
CNC(=O)c1ccc(N2C(=S)N(c3cnc(C#N)c(C(F)(F)F)c3)C(=O)C23CCC3)cc1F	inactive	inactive	inactive	935 nM (active)	1480 nM (active)	1050 nM (active)	19300 nM (active)	–	–	–	–
